Compound activity: PubChem BioAssay, National Center for Advancing Translational Sciences (NCATS)
In the library only some 7.9% were active in any assay of this set; here they are far more common.
HCMV antiviral: qHTS Assay for inhibitors of the human cytomegalovirus (HCMV). HFF cells, HCMV-luciferase reporter, 72 h; active compounds read low. activity change, negative = inhibition, % at 57.5 µM. actives 4.5% (n = 410,000); in the data active means activity change below about -60%; inconclusive means no clear call, values can overlap the other calls; inactive means above about -39%
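Steps: HFFs plated, 16 h 37C; compounds added; HCMV-luciferase added to MOI 1 PFU/cell; 72 h 37C; OneGlo reagent, 5 min room temperature; luminescence read, normalized to controls.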
Lassa entry inh: qHTS for Inhibitors of binding or entry into cells for Lassa Virus. Lassa virus pseudotype entry inhibition, cell reporter. Potency, µM (titrated, usually from 37.9 µM), without a hit: at the highest dose activity change, negative = inhibition, hits mostly inhibitors. actives 1.2% (n = 300,000); calls by dose curve; tested in HEK293 cells; further: potency means the concentration at half of the fitted maximal effect; nearly all actives have a fitted effect of over 50% in size
Marburg entry inh: qHTS for inhibitors of binding or entry into cells for Marburg Virus. AID 540276, 2011. Potency, µM (top dose mostly 37.8 µM), for inactives: top-dose activity change, negative = inhibition, actives largely listed as inhibitors. actives 1.8% (n = 300,000). Marburg virus pseudotyped entry inhibition, cell reporter; calls by dose curve; tested in HEK293 cells; further: potency means the concentration at half of the fitted maximal effect
FMDV inh: High Throughput Screening for Foot and Mouth Disease Virus Antivirals | actives 1.2% (n = 410,000) | AID 1159524, 2015 | FMDV antiviral cell-based qHTS | Potency, µM (highest dose often 57.9 µM), without a hit: at the top dose activity change, negative = inhibition, most hits filed as inhibitors; calls by dose curve; tested in HEK293T cells; further: read-out not given here; potency means the concentration at half of the fitted maximal effect; nearly all actives have a fitted effect of over 45% in size
HCV inhibitor: qHTS Assay for Inhibitors of Hepatitis C Virus (HCV); Huh7.5.1 HCVcc-Cre infection, luciferase reporter, 44 h; Potency, µM (top dose mostly 41.8 µM), for the others: top-dose activity change, negative = inhibition, usual class: inhibitors; actives 3.4% (n = 340,000); AID 651820, 2012; active means well fitted inhibition curve with a large enough effect; inconclusive means small, poorly fitted or top-dose-only effect, or another doubt; inactive means no such curve, though single readings can be large or run the other way; further: potency means the concentration at half of the fitted maximal effect
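Reporter virus HCVcc-Cre (~0.5 moi) infects cells exposed to compound; seeding density 1,000 cells/well with 4 h settling beforehand. Luminescence, 15 sec read, taken 44 h post-infection following a 15 min RT substrate incubation.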
Active calls of the source: *; ? = inconclusive; . = no result given; [ ] = another dose, or the depositor's remark. On the % scale 0 is the no-effect control and ±100 the full control effect.

SMILES | HCMV antiviral | Lassa entry inh | Marburg entry inh | FMDV inh | HCV inhibitor
CCC(CC)C(=O)Nc1nnc2n1CCS2 | -11 | 3%[46.1 µM] | . | -18% | .
Cc1ccccc1NNC(=O)C(=O)NNc1ccccc1C | 49 | . | . | 2% | -1%
CCc1ccc(C(=O)c2cn(CC(=O)Nc3ccc(OC)c(OC)c3)c3ccc(C)cc3c2=O)cc1 | ? | -19%[46.1 µM] | ? | 3% | .
O=C(CCCn1c(=O)c2cccn2c2ccccc21)NCc1ccccc1Br | 8 | 19%[46.1 µM] | . | -20% | .
CN(c1ccccc1)S(=O)(=O)c1cccc(NC(=O)CN2CCCc3ccccc32)c1 | 0 | ? | 8.9µM* | -8% | ?
O=C(Nc1ccc(F)c(F)c1)c1ccc(-n2cncn2)c([N+](=O)[O-])c1 | -18 | . | . | -14% | 22µM*
Cc1cc(C)c2c(CC(=O)Nc3ccc(S(=O)(=O)Nc4ncccn4)cc3)coc2c1 | 11 | -13%[46.1 µM] | ? | -13% | .
CCOc1ccc(CCNC(=O)c2cnc3sc(N4CCCCC4)nn3c2=O)cc1 | 26 | ? | . | ? | .
Cc1ccc(C(=O)COc2ccccc2C(=O)Nc2ccccc2)cc1 | 19 | ? | ? | ? | 16µM*
CCOC(=O)[C@@H]1[C@H]2COc3ccc(Br)cc3[C@H]2N2C(=O)N(c3ccc(C(F)(F)F)cc3)C(=O)[C@]12C | -76* | . | . | -16% | -26%
CO[C@H]1C=CO[C@@]2(C)Oc3c(C)c(O)c4c(O)c(c5c(nc6cc(C)ccn65)c4c3C2=O)NC(=O)/C(C)=C\C=C[C@H](C)[C@H](O)[C@@H](C)[C@@H](O)[C@@H](C)[C@H](OC(C)=O)[C@@H]1C | . | . | . | -18% | .
O=C(Nc1ccc(Cl)cc1)Nc1cc([N+](=O)[O-])ccc1F | -79* | -3% | 2% | -9% | -2%
O=C(c1ccccc1)c1ccc(Cn2cc(-c3ccccc3)nn2)cc1 | ? | . | . | -6% | 1.4µM*
COc1cc(/C=C/C(=O)c2ccc([N+](=O)[O-])o2)ccc1O | -77* | . | . | ? | ?
COc1cc(OC)cc(-n2nnc(-c3nc(-c4ccccc4Cl)no3)c2N)c1 | 23 | 11%[46.1 µM] | . | 35% | .
Cc1ccc(N2CCN(c3ccc(NCc4nc5ccccc5n4C)cc3)CC2)cc1 | 19 | -2% | 20% | 13% | ?
COC(=O)CSc1nc(C)cc(C(F)(F)F)c1C#N | -24 | 9% | -10%[46.1 µM] | 0% | 2%
CC1(C)Cc2c(c(-c3ccco3)nc3sc4c(NCCCO)ncnc4c23)CO1 | -65* | . | . | ? | ?
C[n+]1c2n(c3ccccc31)N=C(c1ccc(Cl)cc1)CS2 | -96* | ? | ? | ? | ?
C=CCN(CC=C)CC(O)Cn1c2ccccc2c2ccccc21 (centres undefined) | 16 | ? | 8.2µM* | . | -27%
Cc1cc(NC(=O)c2coc(=O)c(Br)c2)ccc1C(C)C | 51 | 2% | ? | 1µM* | 8%
Clc1ccc(C2=Nn3c(Cn4nnc5ccccc54)nnc3SC2)cc1 | 157 | -28% | -26% | -23% | 0%
CSc1ccccc1OCc1cc(C(=O)N2CCc3c(Cl)cccc3C2)no1 | ? | -30%[46.1 µM] | ? | -24% | 13µM*
COc1cc2c(cc1OC)C(COc1ccc3c(C)cc(=O)oc3c1)N(C(=O)c1ccc(C)c(C)c1)CC2 (centres undefined) | 4 | ? | 7%[46.1 µM] | -23% | .
COc1ccc(/C(C)=N/Nc2nc(C)cc(-c3ccccc3)n2)cc1 | -94* | ? | 2.5µM* | ? | 10µM*
SMILES | HCMV antiviral | Lassa entry inh | Marburg entry inh | FMDV inh | HCV inhibitor
CC1CCC(C(=O)NC(C(=O)OCC(=O)c2ccccc2)C(C)C)CC1 (centres undefined) | -28 | -10%[46.1 µM] | -6%[46.1 µM] | ? | .
CNc1oc(-c2ccc(C)cc2)nc1P(=O)(c1ccccc1)c1ccccc1 | -11 | 21µM* | ? | -18% | ?
CCCCNc1c(-c2ccc(OC)c(Sc3ccc(OC)cc3)c2)nc2ccccn12 | . | . | . | -27% | 10µM*
COc1cc(OC)c(NC(=O)Cn2cnc3nc4c(cc3c2=O)CCCC4)cc1Cl | -5 | 3%[46.1 µM] | . | -6% | .
C=CCC(CC=C)(CNC(=O)C(=O)Nc1cc(C)ccc1OC)c1ccc(OC)c(OC)c1 | 9 | ? | -18%[46.1 µM] | 0% | .
O=C(CSc1oc(-c2ccco2)nc1S(=O)(=O)c1ccccc1)NCC1CCCO1 (centres undefined) | -35 | 22% | ? | 2% | 1%
Clc1cccc(Cc2c(-c3ccco3)nc3ccc(Br)cn23)c1 | 25 | . | . | 25µM* | .
COc1ccc(C(=O)NC(C)c2ccccc2)cc1Br (centres undefined) | ? | ? | -18% | -17% | -11%
Cc1cc(C)c2sc(N(CCCN(C)C)C(=O)c3ccc(Br)s3)nc2c1 | -39 | . | . | ? | 13µM*
Cc1cnc(C(=O)Nc2cccc3cccnc23)cn1 | -89* | 1.6µM* | ? | 12% | ?
COc1ccc2c(c1)/C(=C/c1cc(OC)c(OC)c(OC)c1)C(=O)N2 | 31 | ? | ? | ? | ?
COc1ccccc1/C=C(\NC(=O)c1ccc(OC)c(OC)c1)C(=O)Nc1ccc([N+](=O)[O-])cc1 | -22 | 3% | 3% | -5% | -17%
COc1ccccc1N1CCN(S(=O)(=O)c2ccc(-c3ccc(=O)[nH]n3)o2)CC1 | -31 | . | . | -2% | 0%
CC(C)CNc1cc(N2CCCC2)ccc1[N+](=O)[O-] | -38 | -3% | -23% | . | 4µM*
COc1ccc(NC(=O)c2cc(C(C)C)on2)c(OC)c1 | -5 | . | . | 40% | -24%
Cc1cnc(-n2ncc(C(=O)NCC(C)(C)N3CCOCC3)c2C(C)C)nc1-c1ccc(F)cc1 | . | . | . | 3% | .
CC(C)COc1ccc(-c2nnc(-c3ccncc3)o2)cc1 | 79 | ? | -27% | 36% | ?
CCOC(=O)c1sc2ncnc(N3CCN(C(=O)OCC)CC3)c2c1C | ? | ? | -16% | 16µM* | -30%
Cc1nn(C(=O)c2cccc([N+](=O)[O-])c2C)c(C)c1S(=O)(=O)N1CCCCCC1 | 22 | 0%[46.1 µM] | . | -21% | .
Cc1ccc2[nH]c(CSc3nnc(NC(=O)c4ccccc4F)s3)cc(=O)c2c1 | -11 | 0%[46.1 µM] | . | ? | .
